According to PubChem BioAssay (NCATS):
Inconclusive results are not listed. Unmarked numbers belong to inactive results. The source made the active and inactive calls. Calls follow the shape of the dose curve; as a rule, active = well fitted inhibition curve with a large enough effect; inconclusive = small, poorly fitted or top-dose-only effect; inactive = no such curve, though single readings can be large or run the other way.

experiment: qHTS Screen of the MIPE 4.0 Collection Against Ewings Sarcoma (RDES) (AID 1259252); conditions: RD-ES Ewing sarcoma viability, CellTiter-Glo, 48 h; series mostly up to 45.8 µM; viability (percent of control): at the top concentration; also: nearly all actives have a fitted effect of over 35% in size;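 as to viability (percent of control): 100% = DMSO-treated cells and 0% = medium-only wells without cells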
Source text: There is a large unmet medical need for treatments for Ewing sarcoma, a pediatric sarcoma. We sought to identify compounds that inhibited Ewing sarcoma cells in vitro with the goal to then test promising drugs in two drug combinations in vitro to look for synergistic drug combinations. Promising combinations would then proceed to additional validation, including in vivo testing.
Using the NCATS developed oncology compound library called the Mechanism of Interrogation Plate (MIPE), four Ewing sarcoma cell lines were evaluated (TC32, TC71, RDES, EW8). Compounds, in a 12-point titration series, were incubated with cells for 48 hours and the read out was cell viability (CellTiter-Glo from Promega). These initial experiments were used to select appropriate concentrations of each single agent for subsequent two-drug matrix combinations such that the concentrations in the matrices would span both activity and non-activity.
Cells, in the log phase of growth, were seeded in 5 uL of RPMI plus 5% FBS, […] L-glutamine, 100 U/ml penicillin and 100 ug/ml streptomycin into 1536-well solid-bottom white tissue culture treated Greiner Bio One Plates (789173-F) using a MultiDrop Combi (Thermofisher Scientific) dispenser and a small sterile cassette. One column was media alone to be used as a :"no cells" control. The plates were then covered with sterilized stainless steel gasketed lids from Kalypsys. After allowing cells to attach for 4 hours, 23 nL of test compound or control (negative control DMSO and positive control 9.2 uM Bortezomib-final) were added from a 1536-well polypropylene compound source plate to each well using a 1536 head pin tool from Kalypsys. Cells were then incubated for 48 hours at 37C, 95% relative humidity and 5% CO2. After 48 hours, plates were removed from the incubator and 3 uL of CellTiter-Glo (Promega) was added using an Aurora Flying Reagent Dispenser Bioraptor. Plates were incubated at room temperature for 10 minutes prior to reading the luminescence on the Viewlux (PerkinElmer). The relative luciferase units are used to calculate the percent activity using the activity of DMSO in the cells and no cells columns for normalization of no inhibition and full inhibition respectively.
Potency is read from the fitted curve at half-maximal effect.

SMILES | Potency | viability (percent of control)
CC(=O)OCC(=O)[C@@]1(O)[C@H](C)C[C@H]2[C@@H]3C=C(C)C4=Cc5c(cnn5-c5ccccc5)C[C@]4(C)[C@@H]3[C@@H](O)C[C@@]21C | 6.62 µM (active) | –
Nc1nc(NCCNc2ncc(-n3ccnc3)c(-c3ccc(Cl)cc3Cl)n2)ccc1[N+](=O)[O-] | 0.833 µM (active) | –
OCCCNc1cc(-c2ccnc(Nc3cccc(Cl)c3)n2)ccn1 | 0.166 µM (active) | –
C[C@]12CC[C@H](O)CC1=CCC1C2CC[C@]2(C)C(n3cnc4ccccc43)=CCC12 (stereo not given in full) | – | 98.3%
NC(=O)c1c(OCc2c(F)cc(Br)cc2F)nsc1NC(=O)NCCCCN1CCCC1 | 16.6 µM (active) | –
CC[C@@]1(O)C(=O)OCc2c1cc1n(c2=O)Cc2cc3cc(O)ccc3nc2-1 | 0.0132 µM (active) | –
CCn1cc(-c2ccnc3[nH]c(-c4cccc(CN(C)C)c4)cc23)c(-c2ccc(NC(=O)N(C)C)cc2)n1 | 7.43 µM (active) | –
CC(C)C[C@H](NC(=O)CNC(=O)c1cc(Cl)ccc1Cl)B(O)O | 0.264 µM (active) | –
CCC[C@H](NC(=O)C(C#N)=Cc1cccc(Br)n1)c1ccccc1 | 7.43 µM (active) | –
Nc1nccc(Oc2ccc(NC(=O)c3c[nH]cc(-c4ccc(F)cc4)c3=O)cc2F)c1Cl | 1.66 µM (active) | –
O=C(Nc1ncc(-c2cc(C(F)F)nn2-c2c(Cl)cccc2Cl)s1)C1CC1 | 0.418 µM (active) | –
Nc1ncnc2c1c(-c1cccc(OCc3ccccc3)c1)cn2C1CC(CN2CCCC2)C1 (stereo not given) | 23.5 µM (active) | –
Nc1nc(Nc2ccc(S(N)(=O)=O)cc2)nn1C(=O)c1c(F)cccc1F | 8.33 µM (active) | –
CC(=O)OCCN1C(=O)c2c(C)nc3ccc(S(=O)(=O)N4CCOCC4)cc3c2C1=O | – | 118%
CN(C)CCCN=c1c2ccccc2n(C)c2[nH]c(=O)n(C)c(=O)c12 | 2.64 µM (active) | –
Cc1ccc2nc(NC(=O)CSc3nc4c(c(=O)n3-c3ccccc3)SCC4)sc2c1 | 18.7 µM (active) | –
CN1CCN(c2ccc3nc(-c4c(N)c5c(F)cccc5[nH]c4=O)[nH]c3c2)CC1 | 14.8 µM (active) | –
O=C(c1cncc(Br)c1)N1CCC(N2CCCC2)CC1 | – | 114%
Clc1cccc(-n2nnnc2NCc2ccccc2Oc2ccccn2)c1Cl | – | 125%
Clc1cccc(-c2nnnn2Cc2cccnc2)c1Cl | – | 122%

SMILES | Potency | viability (percent of control)
CN(C)c1nc(Cc2ccc(NC(=O)c3ccc4ccccc4c3)cc2)nc(Cl)c1CC(=O)O | – | 130%
Cc1cc(Nc2cc(N3CCN(C)CC3)nc(C=Cc3ccccc3)n2)n[nH]1 | 5.4 µM (active) | –
Cc1cccc(C=NNc2cc(N3CCOCC3)nc(OCCc3ccccn3)n2)c1 | 18.7 µM (active) | –
CC(C)c1cc(C(=O)N2Cc3ccc(CN4CCN(C)CC4)cc3C2)c(O)cc1O | 0.469 µM (active) | –
CC1=C(CO)C(=O)O[C@@H]([C@@H](C)[C@H]2CC[C@H]3[C@@H]4C[C@H]5O[C@]56[C@@H](O)C=CC(=O)[C@]6(C)[C@@H]4CC[C@]23C)C1 | 0.526 µM (active) | –
Cc1ccc(S(=O)(=O)Nc2cc(Cl)ccc2C(=O)Nc2nc(-c3ccccc3)cs2)cc1 | 10.5 µM (active) | –
Cc1ccc(CN2CCNCC2)cc1NC(=O)CNc1ccc(F)c(F)c1 | 6.62 µM (active) | –
CNC(=O)c1c(F)cccc1Nc1nc(Nc2cc3c(cc2OC)CCN3C(=O)CN(C)C)nc2[nH]ccc12 | 20.9 µM (active) | –
COc1cccc2c(NCc3ccccc3)nc(-n3c(N)nc4ccccc43)nc12 | 8.33 µM (active) | –
O=C(C=Cc1cccnc1)NCCCCC1CCN(C(=O)c2ccccc2)CC1 | 0.0042 µM (active) | –
COc1cccc(Nc2c(C(N)=O)cnc3c(C)cc(S(=O)(=O)c4cccc(C(=O)N(C)C)c4)cc23)c1 | – | 105% [at 23.2 µM]
CS(=O)(=O)N1CCN(Cc2cc3nc(-c4cccc5[nH]ncc45)nc(N4CCOCC4)c3s2)CC1 | 1.18 µM (active) | –
CCNC(=O)Nc1ccc2ncc(Nc3ccc(C)cc3)nc2n1 | 0.332 µM (active) | –
COCCOc1ccc2c(c1)ncn2-c1ccc2cccc(N3CCC(N)CC3)c2n1 | 18.7 µM (active) | –
CC(C)(O)CCc1ccc(OCc2cc(-c3cccc(OC(F)F)c3)c3ncccc3c2)cc1 | – | 110%
CC(C)c1nn(-c2c(Cl)cccc2Cl)c2nc(Cc3ccc(OCCO)cc3)[nH]c(=O)c12 | 0.187 µM (active) | –
CC=CC1=C(C(=O)O)N2C(=O)[C@H](NC(=O)[C@H](N)c3ccc(O)cc3)[C@@H]2SC1 | – | 107%
CC1(C)OC2=C(C(=O)c3ccccc3C2=O)[C@H](NCc2ccccc2)[C@H]1O | 2.64 µM (active) | –
Cc1nc(N)ncc1-c1nc(N2CCOCC2)c2sc(C(C)(C)O)cc2n1 | 1.66 µM (active) | –
COc1cccc2nc(-c3cccs3)nc(NN3C(=O)C=C(C)C3=O)c12 | 2.96 µM (active) | –
